The results in this text go back to PubChem BioAssay (NCI).

Common to all, as to experiment: NCI-60 one-dose screen, 48 h (100 = growth as untreated, 0 = no growth, -100 = all killed)
Conditions in all cases: 10 µM

For assay [1], the system named is DU-145 prostate.
The test system of assay [2] is K-562 leukemia.
Assay [3] relates to MALME-3M melanoma.
For assay [4], the system named is MDA-MB-231 breast.
For assay [5], the system named is RXF 393 renal.
In assay [6] the test system is SF-268 CNS.
The subject of assay [7] is SF-295 CNS.
For assay [8], the system named is SF-539 CNS.
For assay [9], the system named is UACC-257 melanoma.
Assay [10] has as its system M14 melanoma.

The panel holds about 83,000 compounds, 20% with a hit somewhere; the sample as a whole holds those more often.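 The endpoint reported here, percent growth, reads 100 for growth as untreated, 0 for no net growth and -100 for all cells dead.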 Values without a mark were called inactive. Activity calls are given as the source filed them. How the source made its calls: active means growth percent below 10; inactive means the rest.

As to `O=C1/C(=C/c2ccc([N+](=O)[O-])s2)Oc2ccc(Cl)cc21`, the growth in assay [1] was -73.5% (active); in assay [2], -11.2% (active); in [3], -56.8% (active); in assay [4], -57% (active); in assay [5] it was -63.9% (active); in assay [6] it was -57.9% (active). Further, the growth in assay [7] is -16.2% (active); in [8], -91.3% (active); in [9], -54.5% (active); in [10], -44.4% (active).
For the molecule `Cc1ccc(NC(=O)/C=N/O)cc1C`, the growth is 104% in assay [1]; 95.6% in [2]; 108% in [3]; 95.9% in assay [4]; 99.6% in assay [5]; 104% in [6]. Further, the growth was 85.4% in assay [7], 96.4% in assay [8], 96.4% in [9] and 101% in assay [10].
`CCCCC(CC#N)(CCC)CCC`: the growth in assay [1] is 108%; in assay [2], 101%; in [3], 82.7%; in assay [4], 126%; in [5], 126%; in [6], 101%. Also, the growth in [7] is 96.7%; in assay [8], 100%; in assay [9] it was 110%; in assay [10] it was 97.4%.
With `COc1cc(-c2nc3ccccc3[nH]2)ccc1OCC(=O)N=Nc1c(O)[nH]c2ccccc12`, the growth is 99.7% in assay [1]; 17.5% in assay [2]; 54.6% in [3]; 88.8% in [4]; 106% in [5]; 94.1% in assay [6]. Besides, the growth in assay [7] was 95.9%; in assay [8], 97.8%; in [9], 105%; in assay [10] it was 83.3%.
As to `O=C(Nc1ccc(CN2CCOCC2)cc1)c1ccc(-c2cc(Cl)ccc2Cl)o1`, the growth in [1] is 75.4%; in [2] it was -23.7% (active); in [3], -53.4% (active); in assay [4], 9.54% (active); in [5] it was 38.4%; in assay [6], 57.8%. In addition, the growth in assay [7] is 57.6%; in [8], 88.3%; in [9] it was 49.4%; in assay [10], -44.2% (active).
As to `COC(=O)[C@]12CC[C@@H](C)[C@H](C)[C@@H]1C1=CC[C@@H]3[C@@]4(C)CC(=O)[C@H](O)[C@@]5(C)COC(=C45)C[C@@]3(C)[C@]1(C)CC2`, the growth is -85.7% (active) in assay [1]; -24.9% (active) in assay [2]; -75.7% (active) in assay [3]; -72.5% (active) in assay [4]; -87.6% (active) in assay [5]; -67.2% (active) in assay [6]. Further, the growth in assay [7] was -77.8% (active); in assay [8], -52.1% (active); in [9], -75.1% (active); in assay [10], -66.3% (active).
On to `COC(=O)c1cnc2c(c1)Oc1ccc(Cl)cc1-c1cc(C)nn1-2`, for which the growth in assay [1] was 79.6%; in assay [2] it was 95.8%; in assay [3], 94.8%; in assay [4], 35%; in assay [5], 89.8%; in assay [6], 78.9%. Moreover, the growth was 92.3% in [7], 46.1% in assay [8], 107% in assay [9] and 95.3% in [10].
Consider `CCc1ccc(-c2nnc(COc3ccc(-c4nc5cc(Cl)c(Cl)cc5[nH]4)cc3OC)o2)cc1`, for which the growth in [1] was 66.6%; in assay [2], 15.5%; in [3], 57.9%; in assay [4], 58%; in assay [5] it was 46%; in [6] it was 99.1%. Besides, the growth in assay [7] is 88.2%; in assay [8], 26.1%; in assay [9], 91.4%; in assay [10], 52.6%.
As to `Cc1nc2ccc(-n3c(-c4ccc(Cl)cc4)nc4ccccc4c3=O)cc2n1Cc1ccccc1`, the growth in [1] was 95.2%; in assay [2], 85.6%; in assay [3], 89.4%; in assay [4], 88.1%; in assay [5], 104%; in [6], 92.4%. Also, the growth was 90.2% in assay [7], 96.8% in assay [8], 78.2% in [9] and 95.1% in assay [10].
For the molecule `COc1ccc(N2CCN(c3nc(-c4ccccc4)c(C#N)c(=O)[nH]3)CC2)cc1`, the growth in assay [1] is 107%; in assay [2], 87.6%; in [3], 80.8%; in [4], 106%; in assay [5], 105%; in assay [6] it was 108%. For the same molecule, the growth in [7] is 102%; in [8] it was 99.6%; in assay [9], 109%; in [10] it was 96.8%.
As to `CCCCCCCOc1cccc(/C=C2/C(=O)N=C3SCCCN32)c1`, the growth was 55.7% in assay [1]; 37% in assay [2]; 81.6% in assay [3]; 65.8% in assay [4]; 83.7% in assay [5]; 85% in [6]. The growth in [7] is 75.1%; in assay [8], 92.7%; in assay [9], 68.4%; in assay [10], 71%.
Consider `O=C(COc1ccc(-c2nc3ccccc3[nH]2)cc1)N=Nc1c(O)[nH]c2ccccc12`, for which the growth in assay [1] was 101%; in [2] it was 44.8%; in [3], 80.9%; in [4], 84.5%; in assay [5], 107%; in assay [6], 98.3%. Further, the growth in [7] was 102%; in [8], 106%; in assay [9] it was 110%; in assay [10], 116%.
With `CCCCCCN=C(N)CCCCCCCCCCC(N)=NCCCCCC`, the growth in assay [1] is 58.5%; in [2], 13.5%; in assay [3] it was 44.9%; in assay [4], 32.1%; in assay [5], 35.8%; in assay [6], 28.8%. Also, the growth in [7] is 41%; in assay [8], 29.3%; in [9], 79.8%; in [10] it was 23.2%.
On to `Nc1ncncc1-c1ccc(F)cc1`, for which the growth in assay [1] was 115%; in assay [2], 109%; in [3], 112%; in [4], 127%; in assay [5], 109%; in assay [6], 112%. Moreover, the growth was 100% in assay [7], 95.6% in [8], 118% in [9] and 107% in assay [10].
In the case of `N#Cc1ccc(-n2cnc(NC(=O)[C@H]3CCN(C#N)C3)c2)cc1`, the growth in assay [1] is 29.7%; in [2], 17.8%; in assay [3], -14.1% (active); in [4], 14.8%; in [5], -54.8% (active); in [6] it was 29.9%. Besides, the growth in assay [7] was 42%; in assay [8], -9.26% (active); in [9] it was 42.3%; in assay [10], 29.1%.
For `COc1ccc(-n2nnc3c(sc4ccccc43)c2=O)cc1`, the growth is 60.2% in assay [1]; 91.5% in assay [2]; 80.6% in [3]; 53.8% in assay [4]; 45% in assay [5]; 53.1% in assay [6]. For the same molecule, the growth in assay [7] was 42.3%; in [8] it was 54.7%; in [9], 80.8%; in [10] it was 86.5%.
As to `COC(=O)[C@]12CC[C@@H](C)[C@H](C)[C@@H]1C1=CC[C@@H]3[C@@]4(C)C[C@@H](O)[C@H](O)[C@@](C)(CO)[C@@H]4[C@H](O)C[C@@]3(C)[C@]1(C)CC2`, the growth in [1] was -82.5% (active); in assay [2], -31.7% (active); in [3] it was -55.9% (active); in assay [4], -66.3% (active); in [5], -81.6% (active); in assay [6] it was -31% (active). For the same molecule, the growth in assay [7] is -78.5% (active); in assay [8] it was -58.4% (active); in [9], -85.1% (active); in [10] it was -71.3% (active).
In the case of `CCCCN(CCCC)c1ccc(C(=NC(C)CCCN(CC)CC)c2ccc(N(C)C)cc2)cc1` (stereo not given), the growth was 21.1% in assay [1]; -51.3% (active) in assay [2]; -77.9% (active) in assay [3]; -79.4% (active) in assay [4]; -84% (active) in assay [5]; -43.4% (active) in assay [6]. Also, the growth in assay [7] is -72% (active); in assay [8] it was -73.2% (active); in [9] it was -70.6% (active); in [10], -83% (active).
On to `Oc1ccccc1-c1nnc(Cn2c(Cc3cccc4ccccc34)nc3ccccc32)o1`, for which the growth is 106% in assay [1]; 98.6% in assay [2]; 87.1% in [3]; 101% in assay [4]; 108% in [5]; 96.6% in [6]. For the same molecule, the growth in [7] was 93.9%; in assay [8], 97.9%; in assay [9], 100%; in [10], 96.9%.
